Rows were chosen to be rich in hits. Some 2.7% of all compounds tested hit in one or more screens of this group.
eIF4E 4G PPI: inhibitors of eIF4E and eIF4G interaction in translation initiation. P63073+Q04637. TR-FRET eIF4E-eIF4GI(517-606) binding, 2 h. inhibition, % at 21.7 µM. actives 0.37% (n = 220,000). AID 782;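 active means inhibition above about 30%, limit read from the data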;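 further: 0% = full FRET control wells and 100% = background wells lacking eIF4GI fragment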
Target sequence (P63073 whole entry, looked up, the tested form may be a part): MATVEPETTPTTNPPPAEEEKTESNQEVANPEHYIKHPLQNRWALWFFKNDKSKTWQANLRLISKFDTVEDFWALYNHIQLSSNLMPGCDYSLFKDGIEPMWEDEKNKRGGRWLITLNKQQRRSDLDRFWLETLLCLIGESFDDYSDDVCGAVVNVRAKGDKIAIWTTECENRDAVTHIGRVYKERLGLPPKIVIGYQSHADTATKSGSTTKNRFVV
Target sequence (Q04637 whole entry, looked up, the tested form may be a part): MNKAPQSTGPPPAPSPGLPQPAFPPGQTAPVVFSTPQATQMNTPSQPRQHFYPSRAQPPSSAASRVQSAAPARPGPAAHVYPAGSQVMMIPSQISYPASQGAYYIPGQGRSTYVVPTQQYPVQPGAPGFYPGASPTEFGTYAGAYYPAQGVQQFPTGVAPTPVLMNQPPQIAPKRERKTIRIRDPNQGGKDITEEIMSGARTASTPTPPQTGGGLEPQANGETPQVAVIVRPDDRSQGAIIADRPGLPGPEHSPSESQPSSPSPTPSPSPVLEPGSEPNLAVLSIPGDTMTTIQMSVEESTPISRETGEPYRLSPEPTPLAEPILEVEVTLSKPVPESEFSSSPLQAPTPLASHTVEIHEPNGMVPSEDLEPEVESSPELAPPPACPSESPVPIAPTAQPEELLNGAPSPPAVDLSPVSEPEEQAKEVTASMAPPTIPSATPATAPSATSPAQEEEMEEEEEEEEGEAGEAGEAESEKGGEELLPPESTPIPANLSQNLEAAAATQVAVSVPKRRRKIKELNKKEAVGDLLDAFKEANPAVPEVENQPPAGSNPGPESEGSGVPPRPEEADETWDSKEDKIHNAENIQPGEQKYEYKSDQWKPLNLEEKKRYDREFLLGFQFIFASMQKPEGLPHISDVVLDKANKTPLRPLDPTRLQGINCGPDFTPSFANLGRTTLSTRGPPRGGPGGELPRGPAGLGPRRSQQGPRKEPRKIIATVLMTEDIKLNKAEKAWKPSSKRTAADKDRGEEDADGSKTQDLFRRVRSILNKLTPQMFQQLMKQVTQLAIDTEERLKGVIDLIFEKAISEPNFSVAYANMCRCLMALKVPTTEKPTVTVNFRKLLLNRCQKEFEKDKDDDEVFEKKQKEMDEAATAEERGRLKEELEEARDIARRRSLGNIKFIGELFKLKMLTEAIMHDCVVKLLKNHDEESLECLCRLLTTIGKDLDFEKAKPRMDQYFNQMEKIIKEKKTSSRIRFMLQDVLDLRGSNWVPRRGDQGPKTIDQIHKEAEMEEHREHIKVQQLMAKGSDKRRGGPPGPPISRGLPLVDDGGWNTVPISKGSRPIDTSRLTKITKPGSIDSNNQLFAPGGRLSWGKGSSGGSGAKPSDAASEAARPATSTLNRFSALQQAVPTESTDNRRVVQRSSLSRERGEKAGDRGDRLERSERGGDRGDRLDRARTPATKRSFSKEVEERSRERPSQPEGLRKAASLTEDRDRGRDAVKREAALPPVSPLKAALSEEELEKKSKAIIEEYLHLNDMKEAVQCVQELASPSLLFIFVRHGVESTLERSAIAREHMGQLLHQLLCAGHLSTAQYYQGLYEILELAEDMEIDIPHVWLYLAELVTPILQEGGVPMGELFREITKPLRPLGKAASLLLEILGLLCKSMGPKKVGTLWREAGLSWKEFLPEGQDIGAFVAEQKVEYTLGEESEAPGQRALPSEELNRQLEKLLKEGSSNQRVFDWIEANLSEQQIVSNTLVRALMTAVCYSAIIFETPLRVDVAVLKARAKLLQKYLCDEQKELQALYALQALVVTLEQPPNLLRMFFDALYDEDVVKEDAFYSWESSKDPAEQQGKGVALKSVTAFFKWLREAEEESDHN
Pf gamet viab: kills late stage P. falciparum gametocytes; AID 743093; inhibition, % at 10.9 µM; P. falciparum stage V gametocytes, ATP luminescence, 24 h; actives 0.065% (n = 150,000);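 active means inhibition above the mean plus 3 SD of compounds within the control limits, set per campaign, cut at about 38% in these data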;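 further: 0% = DMSO wells and 100% = medium only without gametocytes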
Mcl1 Bid PPI: disrupts binding of human Mcl-1 to Bid peptide | inhibition, % at 21.7 µM | Q07820 | actives 0.97% (n = 220,000) | TR-FRET Mcl-1/Bid-Dy647 peptide binding, 1536-well;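 active means compounds that cut the binding signal by more than half at the single screening dose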;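 further: His-tagged Mcl-1 with europium anti-His antibody binding Bid BH3 peptide; 0% = Mcl-1 plus peptide wells and 100% = peptide-only wells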
14-3-3 Bad PPI: disrupts binding of bovine 14-3-3 zeta to phospho-Bad peptide | inhibition, % at 21.7 µM | TR-FRET 14-3-3zeta/Dy647-pBad peptide displacement, 1 h | AID 781 | actives 0.71% (n = 220,000);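 active means inhibition above about 70%, limit read from the data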;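 further: 0% = full 14-3-3 plus peptide FRET controls and 100% = background without 14-3-3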
Mcl1 Noxa PPI: Mcl-1/Noxa interaction inhibition; inhibition, % at 21.7 µM; Q07820; TR-FRET Mcl-1/Noxa peptide binding, 2 h; actives 1.5% (n = 220,000); AID 1022;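 active means compounds that cut the protein-peptide binding signal by more than 50% relative to plate controls in a single-dose test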;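 further: His-tagged Mcl-1 with rhodamine Noxa BH3 peptide and terbium anti-His antibody; 0% = Mcl-1 plus Noxa peptide wells and 100% = peptide-only wells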
Bim-Mcl-1: human Bim-Mcl-1 interaction inhibition; Q07820; Bead-based flow cytometry, Bim peptide-Mcl-1 binding; inhibition, % at 10 µM; actives 0.1% (n = 190,000); AID 1009; in the data active means inhibition above about 40%;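 further: 0% = no compound tracer wells and 100% = peptide blocker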
An asterisk follows results filed as active.

How did CC1CC(C)CN(S(=O)(=O)N2CCC(C(=O)NCc3ccco3)CC2)C1 (configuration not stated) do in these assays?
eIF4E 4G PPI: 0; Pf gamet viab: -2; Mcl1 Bid PPI: -8; 14-3-3 Bad PPI: 1; Mcl1 Noxa PPI: 4; Bim-Mcl-1: 0

How did COc1ccc(NC(=O)C2=C(C)NC(=O)NC2c2cccc(OC)c2OC)c(OC)c1 (configuration not stated) do in these assays?
eIF4E 4G PPI: 8; Pf gamet viab: 18; Mcl1 Bid PPI: 0; 14-3-3 Bad PPI: -10; Mcl1 Noxa PPI: -12; Bim-Mcl-1: 43*

What do the screens show for `Cc1cc(N2CCCC2)nc2ccc(NC(=S)NC(C)C)cc12`?
eIF4E 4G PPI: -6; Pf gamet viab: 12; Mcl1 Bid PPI: -25; 14-3-3 Bad PPI: -5; Mcl1 Noxa PPI: 61*; Bim-Mcl-1: -2

How did CCOC(=O)c1c(C)oc2c1c(C(c1ccccc1)N1CCOCC1)c(O)c1ccccc12 (configuration not stated) do in these assays?
eIF4E 4G PPI: -3; Pf gamet viab: -6; Mcl1 Bid PPI: 60*; 14-3-3 Bad PPI: 1; Mcl1 Noxa PPI: 58*; Bim-Mcl-1: 1

What do the screens show for `CC(=O)Nc1ccc(NC2=C(Cl)C(=O)c3ccccc3C2=O)cc1`?
eIF4E 4G PPI: 1; Pf gamet viab: -10; Mcl1 Bid PPI: -23; 14-3-3 Bad PPI: 0; Mcl1 Noxa PPI: 40; Bim-Mcl-1: -4

What do the screens show for `CN(C1CC(C)(C)NC(C)(C)C1)S(=O)(=O)CC12CCC(CC1=O)C2(C)C` (configuration not stated)?
eIF4E 4G PPI: -5; Pf gamet viab: 5; Mcl1 Bid PPI: -15; 14-3-3 Bad PPI: 3; Mcl1 Noxa PPI: -4

How did COc1ccc(N2C(C)=CS/C2=C(/C#N)c2nnc(N3CCOCC3)n2-c2ccccc2)cc1 do in these assays?
eIF4E 4G PPI: 1; Mcl1 Bid PPI: 16; 14-3-3 Bad PPI: 84*; Mcl1 Noxa PPI: 25; Bim-Mcl-1: -2

Results for COc1ccccc1C(=O)Nc1cc(C)on1 ?
Pf gamet viab: 11

Results for CC(=O)c1ccc(N2CCN(C(=O)c3ccc(NC(=O)C4CCCO4)cc3)CC2)cc1 (configuration not stated) ?
eIF4E 4G PPI: 15; Pf gamet viab: -2; Mcl1 Bid PPI: -9; 14-3-3 Bad PPI: -13; Mcl1 Noxa PPI: 0; Bim-Mcl-1: -3

What do the screens show for `CSc1nc2cc(C)nn2c(-c2ccccc2)c1C#N`?
eIF4E 4G PPI: -2; Pf gamet viab: -4; Mcl1 Bid PPI: -7; 14-3-3 Bad PPI: 94*; Mcl1 Noxa PPI: -10

What do the screens show for `CCOC(=O)CNC(=O)CSc1nnc(SCC(=O)NCC(=O)OCC)s1`?
eIF4E 4G PPI: -7; Mcl1 Bid PPI: -47; 14-3-3 Bad PPI: -10; Mcl1 Noxa PPI: -3; Bim-Mcl-1: -1

Results for COc1cc(/C=N/NC(N)=O)cc([N+](=O)[O-])c1O ?
eIF4E 4G PPI: 4; Pf gamet viab: -49; Mcl1 Bid PPI: -11; 14-3-3 Bad PPI: 12; Mcl1 Noxa PPI: 52*; Bim-Mcl-1: 5

What do the screens show for `O=C(NCc1ccco1)c1cccc(Nc2nc3ccc(Br)cc3[nH]2)c1`?
eIF4E 4G PPI: -11; Mcl1 Bid PPI: 0; 14-3-3 Bad PPI: -7; Mcl1 Noxa PPI: 24; Bim-Mcl-1: -6

How did CS(=O)(=O)c1ccc(C(=O)NCCN2C(=O)S/C(=C\c3cccnc3)C2=O)cc1[N+](=O)[O-] do in these assays?
eIF4E 4G PPI: 1; Pf gamet viab: 0; Mcl1 Bid PPI: 24; 14-3-3 Bad PPI: 32; Mcl1 Noxa PPI: 81*; Bim-Mcl-1: 0

What do the screens show for `COc1cc(-c2nnc(SCc3cc(=O)oc4cc(O)c(O)cc34)o2)cc(OC)c1OC`?
eIF4E 4G PPI: 14; Pf gamet viab: -40; Mcl1 Bid PPI: -72; 14-3-3 Bad PPI: -8; Mcl1 Noxa PPI: 77*; Bim-Mcl-1: 5

What do the screens show for `Cn1c(=O)c(Nc2ccc(O)cc2)c2c3c(cccc31)C(=O)c1ccccc1-2`?
eIF4E 4G PPI: 10; Pf gamet viab: -18; Mcl1 Bid PPI: -12; 14-3-3 Bad PPI: -13; Mcl1 Noxa PPI: 66*; Bim-Mcl-1: 0

How did Nc1[nH]n(-c2ccccc2)c(=O)c1N=Nc1ccc2ncsc2c1 do in these assays?
eIF4E 4G PPI: 9; Pf gamet viab: 8; Mcl1 Bid PPI: -18; 14-3-3 Bad PPI: -3; Mcl1 Noxa PPI: 63*

How did O=C1N/C(=C/c2ccc(Br)cc2)C(O)=C1C=NCc1ccccc1 do in these assays?
eIF4E 4G PPI: -4; Mcl1 Bid PPI: 54*; 14-3-3 Bad PPI: 15; Mcl1 Noxa PPI: 23; Bim-Mcl-1: -3
